The structures appear in SMILES notation. About 11,000 (3.1%) of roughly 360,000 compounds were called active. Roughly 4% stayed inconclusive and do not appear here. This is one part of a sample in which actives are shown more often than they occur. Values without a mark were called inactive. Calls come from the whole dose curve; as a rule, active = well fitted inhibition curve with a large enough effect; inconclusive = small, poorly fitted or top-dose-only effect; inactive = no such curve, though single readings can be large or run the other way.
% is set by controls: 0 for no effect and ±100 for the full control effect; potency is the fitted concentration of half-maximal effect.

The target in the experiment is Schistosoma mansoni thioredoxin glutathione reductase (TGR) (UniProt Q962Y6). Description: qHTS Assay for the Inhibitors of Schistosoma Mansoni Peroxiredoxins. Note: nearly all actives have a fitted effect of over 60% in size. The note with it: purified TGR, DTNB reduction, TNB absorbance 405 nm; series mostly up to 114 µM; activity change, negative = inhibition: at the top concentration. The method in brief:
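Kinetic colorimetric format: TGR-catalysed, NADPH-driven DTNB reduction monitored via TNB absorbance. Enzyme dispensed at 20 nM; compound exposure 15 min at room temperature before reaction start.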
(qHTS replaces the single test concentration by a dilution series.)
As to `Cc1ccc(S(=O)(=O)n2nc(-c3ccc(Cl)cc3)nc2NCc2ccccc2)cc1`, the “activity change, negative = inhibition” value is 7.22%.

As to `NS(=O)(=O)c1ccc(NC(=O)COc2ccc(S(=O)(=O)NC3CCCCC3)cc2)cc1`, the “activity change, negative = inhibition” value was 4.88%.

On to `CCOc1cccc2c1N[C@@H](c1ccc(C(=O)O)cc1)[C@H]1CC=C[C@@H]21`, for which the Potency was 7.08 µM (active).

Consider `Cc1ccc(CNC(=O)CCc2c(C)nc3nc(CNC(=O)OC(C)(C)C)nn3c2C)cc1`, for which the “activity change, negative = inhibition” value is -4.1%.

`COc1ccc(-c2csc3ncnc(N4CCN(S(=O)(=O)c5ccccc5C#N)CC4)c23)cc1`: the “activity change, negative = inhibition” value is -8.78%.

On to `CN1CCN(C(CNC(=O)c2ccccc2F)c2ccc3c(c2)OCO3)CC1` (centres undefined), for which the “activity change, negative = inhibition” value was -3.13%.

Regarding `Cc1cccc(CS(=O)(=O)c2ncc(Cl)c(C(=O)Nc3ccc(F)cc3)n2)c1`, the Potency was 7.08 µM (active).

Take `O=C(c1cnn(-c2ccc(F)cc2)c1-n1cccc1)N1CCN(c2ccc(F)cc2)CC1`: the “activity change, negative = inhibition” value was 1.41%.

With `COc1cccc(/C=C2\SC(=N)N(c3ccc(F)cc3)C2=O)c1`, the “activity change, negative = inhibition” value was 3.46%.

For `COC(=O)c1c(NC(=O)c2ccc(Cl)c(Cl)c2)sc2c1CCCC2`, the “activity change, negative = inhibition” value is -1.51%.

Turning to `CCCc1[nH]nc2c1C(c1ccc(Br)s1)C(C#N)=C(N)O2` (centres undefined), the “activity change, negative = inhibition” value was -35.1%.

Consider `Cc1cc(OC(=O)c2ccc(Cl)cc2)cc(=O)n1C`, for which the Potency was 44.7 µM (active).

In the case of `O=C(CC(c1cccs1)N1Cc2ccccc2C1=O)Nc1ccc(F)c(F)c1` (centres undefined), the “activity change, negative = inhibition” value was 11.1%.

For `Cc1cccn2c(=O)c3cc(C(=O)NC(C)c4ccccc4)c(=N)n(CCCO)c3nc12` (centres undefined), the “activity change, negative = inhibition” value was 13.1%.

For the compound `COc1ccc2c(C(=O)c3ccc(C)cc3)n(CCC(N)=O)[n+]([O-])c2c1`, the “activity change, negative = inhibition” value is 7.84%.

Regarding `Cc1nnc(NC(=O)c2ccc3nccnc3c2)s1`, the “activity change, negative = inhibition” value was -3.57%.

For `CC1CCCN(S(=O)(=O)c2ccc(-c3ccc(=O)[nH]n3)o2)C1` (centres undefined), the Potency is 28.2 µM (active).

Take `CCC/C=C(\CCC)C(NC(=O)Cc1ccccc1)c1ccc(C(=O)OC)cc1` (centres undefined): the “activity change, negative = inhibition” value is -12.9%.

Regarding `Cc1oc(-c2ccccc2F)nc1CS(=O)(=O)CC(=O)NCCCN(C)C1CCCCC1`, the “activity change, negative = inhibition” value was 3.21%.

For `CCOC(=O)C1(C)NC(c2ccco2)C2C(=O)N(c3ccccc3)C(=O)C21` (centres undefined), the “activity change, negative = inhibition” value was -3.96%.

`O=C(CSc1nc2c(c(=O)[nH]1)CN(Cc1ccc3c(c1)OCO3)CC2)Nc1cc(F)ccc1F`: the “activity change, negative = inhibition” value is -9.35%.

For `Cc1ccc2nc(COc3cccc(NC(=O)c4ccccc4Cl)c3)cc(=O)n2c1`, the “activity change, negative = inhibition” value was 3.97%.

Regarding `Cc1ccc2c(=O)c(C(=O)c3cccc(Cl)c3)cn(CC(=O)NCc3ccccc3)c2n1`, the “activity change, negative = inhibition” value is 5.5%.

In the case of `CCC(=O)N1CCc2cc(CNS(=O)(=O)c3ccc(Br)s3)ccc21`, the “activity change, negative = inhibition” value is 2.77%.

Take `CCOc1cccc(CC(=O)N2CCc3c([nH]c4ccccc34)C2c2ccc(F)cc2)c1OCC` (centres undefined): the “activity change, negative = inhibition” value was 4.64%.

`Cn1nc(-c2ccccc2)c(CO)c1Sc1ccccc1`: the “activity change, negative = inhibition” value is -3.58%.

Consider `Cc1ccc(C(=O)NC(=S)Nc2ccccc2C)cc1`, for which the Potency was 31.6 µM (active).

Take `O=C(Nc1cc(-c2nc3ccccc3o2)ccc1Cl)c1cc([N+](=O)[O-])ccc1N1CCOCC1`: the “activity change, negative = inhibition” value was -0.536%.

For the compound `COc1cccc(CNCCSc2nnnn2C)c1OCc1ccccc1Cl`, the “activity change, negative = inhibition” value was -1.07%.

For the compound `COc1ccccc1N1CCN(C(CNC(=O)Oc2ccccc2)c2cccnc2)CC1` (centres undefined), the “activity change, negative = inhibition” value is 0.19%.

With `COc1cc(C2c3c(oc4ccccc4c3=O)C(=O)N2c2nc(C)c(C)s2)ccc1O` (centres undefined), the “activity change, negative = inhibition” value is -26.8%.

Consider `CC1CCN(S(=O)(=O)c2ccc3c(c2)N(CC(=O)NCc2ccccc2Cl)C(=O)CO3)CC1`, for which the “activity change, negative = inhibition” value is 4.2%.

With `O=C(C1=C[C@H](c2ccc(C(F)(F)F)cc2)C[C@H](OCc2ccc(CO)cc2)O1)N1CCN(Cc2ccccc2)CC1`, the Potency was 28.2 µM (active).

With `Cn1cnc([N+](=O)[O-])c1Sc1n[nH]c(N)n1`, the Potency is 10 µM (active).

Consider `CC1CCC(N2CC(=O)N(CCC3=CCCCC3)C(c3ccc(F)cc3)C2=O)CC1` (centres undefined), for which the “activity change, negative = inhibition” value was 5.07%.

Consider `Cc1ccc(C)n1-c1nnc(N2CCC(C(=O)NCc3ccccc3Cl)CC2)s1`, for which the “activity change, negative = inhibition” value is -21.1%.

As for `CCc1cnc2c(c1SCC(=O)N1CCC(C)CC1)c(=O)n(C)c(=O)n2C`, the “activity change, negative = inhibition” value was -0.0016%.

For the compound `CCCCN(C(=O)/C=C/c1ccco1)c1c(N)n(CC(C)C)c(=O)[nH]c1=O`, the Potency is 44.7 µM (active).

Regarding `Cc1cc(-c2ccc(C)c(S(=O)(=O)N3c4ccccc4CC3C)c2)on1` (centres undefined), the “activity change, negative = inhibition” value is 11.2%.

`Fc1ccccc1Oc1ncnc2c1oc1ccccc12`: the “activity change, negative = inhibition” value was -1.96%.

On to `CN(C)c1nc(N(C)C)nc(N(C#N)CCCl)n1`, for which the Potency was 1 µM (active).

Turning to `COc1ccc(OC)c(CNC(=O)Cn2nc(C)c3c(C)n(-c4ccccc4)nc3c2=O)c1`, the “activity change, negative = inhibition” value was -0.771%.

In the case of `Cc1ccc(/C=C/C(=O)Nc2ccc([N+](=O)[O-])c(NC(=O)/C=C/c3ccc(C)o3)c2)o1`, the Potency is 22.4 µM (active).

As for `Cc1onc(C(=O)Nc2ccc3c(c2)OCO3)c1[N+](=O)[O-]`, the “activity change, negative = inhibition” value was -12.1%.

In the case of `Cc1ccc(C(=O)Cn2cccn2)cc1`, the “activity change, negative = inhibition” value is 2.69%.

Consider `CC(C)(C)c1ccc(/C=C2\Oc3c(ccc(O)c3CN3CCN(CCO)CC3)C2=O)cc1`, for which the Potency was 50.1 µM (active).

Take `Cc1cc(C)cc(OCC(=O)Nc2nc(-c3ccc(F)cc3)ns2)c1`: the “activity change, negative = inhibition” value is 6.53%.

Turning to `COc1ccccc1C(c1nnnn1CC1CCCO1)N1CCN(c2ccccc2)CC1` (centres undefined), the “activity change, negative = inhibition” value is -1.2%.

For the compound `CCC(=O)N1CCc2cc(S(=O)(=O)NC(C(=O)NCCc3ccc(C)cc3)C(C)C)ccc21` (centres undefined), the “activity change, negative = inhibition” value is 6.61%.

For the origin of these results see PubChem BioAssay AID485364 (National Center for Advancing Translational Sciences (NCATS), 2010).
